The values that follow come from PubChem BioAssay (NCI).

This assay in a line: NCI Yeast Anticancer Drug Screen. Data for the mec2-1 strain (AID 157). To be noted: S. cerevisiae mec2-1 strain, hits give high values. As for the experimental part: Growth inhibition of yeast strains with defined genetic alterations is measured as a screen for potential anti-cancer activity. Selected strains with alterations in DNA damage repair or cell cycle control were exposed to compounds and growth inhibition was measured relative to vehicle treated controls. The strain used in this assay is mec2-1

The mark [1] stands for this setting: at 5.0 µM (retest, dose inferred, filed as 0.5).
Setting [2] is: at 50.0 µM (retest, dose inferred, filed as 5.0).

This is part of a sample that, as a whole, favours compounds with a hit. Of some 79,000 tested, about 15% had one in any assay. A number with no mark means an inactive call. Activity calls are given as the source filed them. Rule as the data show it: active = growth inhibition above about 70%; inactive = the rest.

Regarding `O=[N+]([O-])c1ccc(C(c2c[nH]c3ccccc23)c2c[nH]c3ccccc23)cc1`, the growth inhibition (at 1.2 µM) was 22%; the growth inhibition (at 3.7 µM) is 99% (active); the growth inhibition under setting [1] was 10%; the growth inhibition (at 11.0 µM) was 97% (active); the growth inhibition (at 33.0 µM) is 94% (active); the growth inhibition under setting [2] is 95% (active). In addition, the growth inhibition by setting is: (at 50.0 µM) 93.8% (active); (at 100.0 µM) 88% (active).
As for `CN(C)CC(CN(C)C)C(=O)/C=C/c1ccc(Cl)cc1Cl`, the growth inhibition was -3% (at 1.2 µM); -4% (at 3.7 µM); 13% under setting [1]; 6% (at 11.0 µM); 98% (active) (at 33.0 µM); 99% (active) under setting [2]. The growth inhibition is 42.2% (at 50.0 µM) and 98% (active) (at 100.0 µM).
As to `CC(=O)N1C=Cc2c(c(C)c3c([nH]c4ccccc43)c2C)C1`, the growth inhibition reads like this: (at 1.2 µM) -5%; (at 3.7 µM) 33%; under setting [1], 12%; (at 11.0 µM) 81% (active); (at 33.0 µM) 91% (active); under setting [2], 84% (active). For the same compound, the growth inhibition is 87.3% (active) (at 50.0 µM) and 93% (active) (at 100.0 µM).
Consider `Brc1ccc(B2Nc3ccccc3N2)cc1`, for which the growth inhibition (at 1.2 µM) was 1%; the growth inhibition (at 3.7 µM) is 6%; the growth inhibition under setting [1] was 17%; the growth inhibition (at 11.0 µM) was 18%; the growth inhibition (at 33.0 µM) is 31%; the growth inhibition under setting [2] was 59%. The growth inhibition is, setting by setting: (at 50.0 µM) 56.8%; (at 100.0 µM) 46%.
Take `CNC(=S)N/N=C(/C)CCC/C(C)=N/NC(=S)NC`: the growth inhibition runs as follows: (at 1.2 µM) 27%; (at 3.7 µM) 42%; under setting [1], 66%; (at 11.0 µM) 53%; (at 33.0 µM) 48%; under setting [2], 55%. Also, the growth inhibition was 43.4% (at 50.0 µM) and 35% (at 100.0 µM).
